ST2 inh – blocks human ST2 binding to IL-33; inhibition, % for hits at 17 µM; AID 1259354; Q01638; hit rate 2.3% among 78,000; AlphaLISA ST2-Fc/biotin-IL-33 interaction, 1 h; in the data active means inhibition above about 30%
Target sequence (Q01638 whole entry, looked up): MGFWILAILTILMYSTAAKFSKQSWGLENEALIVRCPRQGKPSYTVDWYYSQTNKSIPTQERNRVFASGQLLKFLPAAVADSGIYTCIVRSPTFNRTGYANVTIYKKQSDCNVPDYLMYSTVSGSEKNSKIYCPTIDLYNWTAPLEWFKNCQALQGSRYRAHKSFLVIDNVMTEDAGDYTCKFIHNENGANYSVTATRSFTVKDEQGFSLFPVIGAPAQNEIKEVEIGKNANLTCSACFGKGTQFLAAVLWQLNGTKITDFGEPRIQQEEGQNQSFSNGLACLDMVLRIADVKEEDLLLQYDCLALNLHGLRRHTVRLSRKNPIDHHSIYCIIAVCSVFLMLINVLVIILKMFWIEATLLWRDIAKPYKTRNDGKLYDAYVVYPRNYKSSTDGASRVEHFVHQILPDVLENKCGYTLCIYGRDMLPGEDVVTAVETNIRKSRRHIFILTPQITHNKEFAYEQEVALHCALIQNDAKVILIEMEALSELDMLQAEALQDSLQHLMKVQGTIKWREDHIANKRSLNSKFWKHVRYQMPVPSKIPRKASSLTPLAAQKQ
An asterisk follows results filed as active. The entries come from a sample that favours hits as a whole.

Results for O=C1CCN(C2CCN(Cc3nc(-c4cccs4)no3)CC2)CCN1 ?
ST2 inh: inactive

How did O=c1[nH]nc(Cc2ccccc2)c2ccccc12 do in these assays?
ST2 inh: inactive

How did O=C(CSc1ncn[nH]1)c1ccc(Br)cc1 do in these assays?
ST2 inh: inactive

What do the screens show for `COc1cc(N/C=C(\C#N)c2nc(-c3cc4ccccc4oc3=O)cs2)c(OC)cc1Cl`?
ST2 inh: inactive

Results for COc1ccc(N/C=C(\C#N)c2nc(-c3cc4cc([N+](=O)[O-])ccc4oc3=O)cs2)c(OC)c1 ?
ST2 inh: inactive

How did CCN(Cc1nc(COC)no1)C(=O)c1cnc(C)cn1 do in these assays?
ST2 inh: inactive

What do the screens show for `O=CNC1CCCc2c1[nH]c1ccc([N+](=O)[O-])cc21` (stereo not drawn)?
ST2 inh: inactive

What do the screens show for `Cc1cccc(N=Cc2nc(-c3ccc(Cl)cc3)oc2O)n1`?
ST2 inh: inactive

What do the screens show for `CSc1nccc(N2CCCC(CCc3ccccc3)(C(=O)O)C2)n1` (stereo not drawn)?
ST2 inh: inactive

What do the screens show for `O=C(CSc1cn(Cc2ccccc2Cl)c2ccccc12)N1CCCCC1`?
ST2 inh: inactive

What do the screens show for `O=C(COc1ccc2ccccc2c1)Nc1nc2ccccc2s1`?
ST2 inh: inactive

What do the screens show for `Cc1ccc(C)c(N2CCN(Cc3cc4c(cc3[N+](=O)[O-])OCO4)CC2)c1`?
ST2 inh: 32.0%*

Results for O=C1N=C(N2CCCC2)S/C1=C\c1ccccc1O ?
ST2 inh: inactive

How did O=C(NCC1CCCO1)C1CCN(S(=O)(=O)N2CCCCC2)CC1 (stereo not drawn) do in these assays?
ST2 inh: inactive

Results for CCCN(CCC)C(=O)CNS(=O)(=O)c1cccs1 ?
ST2 inh: inactive

Results for Cc1cccc(C)c1N=C1C(=O)Nc2ccc(Br)cc21 ?
ST2 inh: inactive

How did Cc1cccc(NC(=O)c2ccc(=O)n(Cc3cccc(F)c3)c2)c1 do in these assays?
ST2 inh: inactive

How did CCCCOc1ccc(C(=O)Nc2ccc([N+](=O)[O-])cc2Cl)cc1 do in these assays?
ST2 inh: inactive

What do the screens show for `CN(C)c1ccc(CNc2ccc3c(c2)ncn3C(C)(C)C)cc1`?
ST2 inh: 33.0%*

Results for O=C(CSc1nc2ccccc2o1)Nc1ccc(C(=O)O)cc1 ?
ST2 inh: inactive

How did CC(=C/c1ccccc1)/C=C1/SC(=O)N(c2ccc(O)cc2)C1=O do in these assays?
ST2 inh: 45.0%*

What do the screens show for `Cc1ccc(C)n1CCN1CCN(CC(=O)Nc2ccc(F)cc2F)CC1`?
ST2 inh: inactive

What do the screens show for `COCCCNC(=O)c1cc(-c2ccc(Br)s2)nc2ccccc12`?
ST2 inh: inactive

How did CCN(CC)c1ccc(NC(=O)c2ccccc2Br)c(C)c1 do in these assays?
ST2 inh: inactive

What do the screens show for `CC1CCc2c(sc(NC(=O)c3cnn4c(C(F)(F)F)cc(-c5ccco5)nc34)c2C#N)C1` (stereo not drawn)?
ST2 inh: inactive

What do the screens show for `O=S(=O)(O)c1ccc(Nc2ccccc2)cc1`?
ST2 inh: inactive

Results for Nc1nc2ccccc2nc1N ?
ST2 inh: inactive

What do the screens show for `COc1cccc(Nc2nc3ccccc3nc2NS(=O)(=O)c2ccc(NC(C)=O)cc2)c1`?
ST2 inh: 37.0%*

Results for O=c1n(CCCn2cccc2)nc(C2CCNCC2)n1-c1ccccc1 ?
ST2 inh: 30.0%*

What do the screens show for `O=C(N[C@H]1CCN2C(=O)c3ccccc3NC(=O)[C@H]12)C1CCCC1`?
ST2 inh: inactive

Results for Nc1ncc(-c2cccc3ccnn23)cn1 ?
ST2 inh: inactive

What do the screens show for `CCNC(=O)O[C@@H]1CO[C@H]2[C@@H]1OC[C@@H]2NC(=O)Nc1ccc(C(C)C)cc1`?
ST2 inh: inactive

What do the screens show for `COc1ccc(S(=O)(=O)N=C2C=C(Nc3cccc(C)c3)C(=O)c3ccccc32)cc1`?
ST2 inh: 79.0%*

What do the screens show for `Oc1oc(-c2ccccc2)nc1C=Nc1cccc(Cl)c1`?
ST2 inh: inactive

What do the screens show for `CN(C(=O)CC1NC(=O)NC1=O)C1Cc2ccccc2C1` (stereo not drawn)?
ST2 inh: inactive

How did COc1ccc(N=Cc2c(O)n(-c3ccccc3C)c(=O)c3ccccc23)cc1OC do in these assays?
ST2 inh: 48.0%*

How did Nc1ccc(C(=O)Nc2ccc(-c3nc4ccc(NC(=O)c5ccc(N)cc5)cc4[nH]3)cc2)cc1 do in these assays?
ST2 inh: 30.0%*

What do the screens show for `O=C(O)c1ccc(/C=C2\NC(=O)N(Cc3ccc(Cl)cc3)C2=O)cc1`?
ST2 inh: inactive

How did CN(Cc1ncc[nH]1)C(=O)C1=NNC(=O)CC1 do in these assays?
ST2 inh: inactive

How did O=C(NS(=O)(=O)c1ccc(NS(=O)(=O)c2cccs2)cc1)c1ccccc1 do in these assays?
ST2 inh: inactive

How did O=C(Nc1cc(Cl)cc(Cl)c1)c1ccccc1Cl do in these assays?
ST2 inh: inactive

What do the screens show for `Cc1c(N=Cc2ccc([N+](=O)[O-])o2)c(=O)n(-c2ccccc2)n1C`?
ST2 inh: inactive

How did O=C(O)C1(Cc2ccc(Cl)cc2)CCN(c2ncnc3[nH]ccc23)CC1 do in these assays?
ST2 inh: inactive

What do the screens show for `CCCCNC(=O)NS(=O)(=O)c1ccc(N=Cc2cccs2)cc1`?
ST2 inh: inactive

How did COc1ccc(NC(=O)N[C@H]2CO[C@H]3[C@@H]2OC[C@H]3OC(=O)Nc2ccc(C(C)C)cc2)cc1 do in these assays?
ST2 inh: inactive

How did CC(Oc1cccc(Cl)c1)C(=O)Nc1ccc(S(N)(=O)=O)cc1 (stereo not drawn) do in these assays?
ST2 inh: inactive

What do the screens show for `O=C(NCCC(c1ccccc1)c1ccccc1)C1CC12CCN(C(=O)c1ccc[n+]([O-])c1)CC2` (stereo not drawn)?
ST2 inh: 34.0%*

Results for N#C/C(=C/C=C/c1ccccc1)c1nc(-c2ccc(F)cc2)cs1 ?
ST2 inh: 40.0%*

Results for CCn1c(C2CCCN(C(=O)COc3ccc4c(c3)OCO4)C2)n[nH]c1=O (stereo not drawn) ?
ST2 inh: inactive

What do the screens show for `CC(c1ccccc1)C1Nc2ccccc2C(=O)N1CCc1ccccc1` (stereo not drawn)?
ST2 inh: inactive

Results for CCCCOc1ccc(S(=O)(=O)N2CCSC2c2cccc([N+](=O)[O-])c2)cc1 (stereo not drawn) ?
ST2 inh: inactive

How did CCSCCN(C(=O)CC1=CCNCC1)C1CCCCC1 do in these assays?
ST2 inh: inactive

How did O=c1[nH]c2c(s1)C1c3cc([N+](=O)[O-])ccc3OCC1CS2 (stereo not drawn) do in these assays?
ST2 inh: inactive

Results for Cc1ccc(N2NC(=O)/C(=C/c3ccc(Cl)cc3Cl)C2=O)cc1Cl ?
ST2 inh: inactive

How did O=C1c2ccccc2C(=O)c2c1cccc2S(=O)(=O)Nc1ccc(Cl)cc1 do in these assays?
ST2 inh: 52.0%*

What do the screens show for `CC1=C(C(=O)OC2CCCCC2)C(c2ccncc2)n2c(nc3ccccc32)N1` (stereo not drawn)?
ST2 inh: inactive

Results for CCc1cc(NCC2CNCCOC2)nc(N2CCCCC2)n1 (stereo not drawn) ?
ST2 inh: inactive

Results for Cc1cc(S(=O)(=O)N=C2C=CC(=O)c3ccccc32)ccc1Cl ?
ST2 inh: 42.0%*

How did COCCNC(=O)CN1C(=O)/C(=C/c2ccccc2C)Sc2ccccc21 do in these assays?
ST2 inh: inactive

What do the screens show for `CCOC(=O)C1(Cc2ccccc2)CCN(Cc2ccc(C(=O)OC)cc2)CC1`?
ST2 inh: inactive

Screening results (PubChem BioAssay)
